Only some compounds are listed: those with a hit (about 16% of all), similar ones and a draw of the others.
TDP1 cell noCPT: qHTS for Inhibitors of human tyrosyl-DNA phosphodiesterase 1 (TDP1): qHTS in cells in absence of CPT; DT40 Tdp1-/- hTDP1 cells, no CPT, ATP luminescence, 48 h; Potency, µM (top dose mostly 46.2 µM), for the others: at the highest dose activity change, negative = growth inhibition, most hits filed as inhibitors; 420,000 tested, 15% active; AID 686978, 2013; also: potency is read from the fitted curve at half-maximal effect; % is scaled to controls: 0 for no effect and ±100 for the full control effect; nearly all actives have a fitted effect of over 55% in size
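Growth of hTDP1-complemented DT40 Tdp1-knockout cells is measured by ATP luminescence after at least 48 hr compound exposure at 37 °C, with DMSO substituting for the 20 nM CPT used in the parallel screen.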
DT40 TDP1 CPT: qHTS for Inhibitors of human tyrosyl-DNA phosphodiesterase 1 (TDP1): qHTS in cells in presence of CPT. Potency, µM (highest dose often 46.2 µM), without a hit: at the top dose activity change, negative = growth inhibition, usual class: inhibitors. 420,000 tested, 12% active. chicken DT40 Tdp1-/-;hTDP1 cells + 20 nM CPT, ATP luminescence, 48 h; also: potency is read from the fitted curve at half-maximal effect; % is scaled to controls: 0 for no effect and ±100 for the full control effect; nearly all actives have a fitted effect of over 55% in size
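Chicken DT40 Tdp1-/- cells stably complemented with human TDP1 were seeded at 400 cells/well in medium containing 20 nM camptothecin, exposed to pin-transferred compounds, and grown at 37 °C for at least 48 hr. Viability was read as ATP luminescence.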
uPA generation: qHTS for Inhibitors of Cell Surface uPA Generation. cell surface uPA generation assay, qHTS. Potency, µM (doses to about 38.3 µM), for inactives: top-dose activity change, negative = inhibition, usual class: inhibitors. 330,000 tested, 0.31% active. AID 540303, 2011; active = well fitted inhibition curve with a large enough effect; inconclusive = small, poorly fitted or top-dose-only effect; inactive = no such curve, though single readings can be large or run the other way; tested in mouse RAW 264.7 cells; also: potency is read from the fitted curve at half-maximal effect; % is scaled to controls: 0 for no effect and ±100 for the full control effect; nearly all actives have a fitted effect of over 55% in size
TDP1 inh: qHTS Assay for Inhibitors of Tyrosyl-DNA Phosphodiesterase (TDP1); Tyrosyl-DNA phosphodiesterase 1 (Homo sapiens), Q9NUW8; recombinant TDP1, AlphaScreen DNA substrate cleavage; Potency, µM (highest dose often 130 µM), for the others: at the highest dose activity change, negative = inhibition, usual class: inhibitors; 350,000 tested, 0.28% active; AID 485290, 2010; also: potency is read from the fitted curve at half-maximal effect; % is scaled to controls: 0 for no effect and ±100 for the full control effect; nearly all actives have a fitted effect of over 40% in size
Target sequence (Q9NUW8 whole entry, looked up): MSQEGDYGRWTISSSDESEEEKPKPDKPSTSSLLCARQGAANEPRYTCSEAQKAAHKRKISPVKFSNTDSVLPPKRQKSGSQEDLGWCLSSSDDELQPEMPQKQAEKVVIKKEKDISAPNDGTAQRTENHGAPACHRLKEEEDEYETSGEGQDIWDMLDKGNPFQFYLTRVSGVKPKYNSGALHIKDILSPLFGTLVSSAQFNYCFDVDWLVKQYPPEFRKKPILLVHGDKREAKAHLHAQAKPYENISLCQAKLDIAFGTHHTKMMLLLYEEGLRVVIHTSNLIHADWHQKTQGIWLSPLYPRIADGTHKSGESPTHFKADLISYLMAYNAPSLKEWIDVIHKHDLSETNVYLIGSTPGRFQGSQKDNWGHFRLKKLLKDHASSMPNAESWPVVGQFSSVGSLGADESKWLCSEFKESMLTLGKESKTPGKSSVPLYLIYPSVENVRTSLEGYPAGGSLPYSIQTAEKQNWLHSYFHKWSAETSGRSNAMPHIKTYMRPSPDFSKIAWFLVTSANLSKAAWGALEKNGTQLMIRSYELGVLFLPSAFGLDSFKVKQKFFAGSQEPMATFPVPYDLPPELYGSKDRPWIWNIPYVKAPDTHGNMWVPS
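Recombinant human Tdp1 (E. coli-expressed, 1 nM final) preincubated with compounds 15 min at room temperature, then 5'-biotin/3'-phosphotyrosine-FITC DNA substrate (15 nM final) added for 5 min. AlphaScreen beads (10 ug/ml final) added 10 min; cleavage lowers signal.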
miR-21 reporter: qHTS Assay for Modulators of miRNAs and/orActivators of miR-21; HeLa miR-21 FLuc reporter, luciferase, 48 h; Potency, µM (series often up to 38.3 µM), for inactives: top-dose activity change, positive = activation, most hits filed as activators; 340,000 tested, under 10 active;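 also: % of control where 0% means no effect; miR-21 action dims this reporter so a rising signal means less miR-21 action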
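Using DMEM plus 10% FBS, HeLa miR-21-FLuc cells are incubated with test compounds (final up to about 40uM) for 48 hours; firefly luciferase signal is then imaged following reagent-mediated lysis.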
Active calls of the source: *; ? = inconclusive; · = no result shown; [ ] = dose if it differs, or a comment. Unless noted, calls follow the shape of the dose curve; as a rule, active = well fitted curve in the direction sought with a large enough effect; inconclusive = small, poorly fitted or top-dose-only effect, or another doubt; inactive = no such curve, though single readings can be large; an effect the other way counts as inactive or inconclusive.

SMILES | TDP1 cell noCPT | DT40 TDP1 CPT | uPA generation | TDP1 inh | miR-21 reporter
CCOC(=O)c1c(C)oc2nc(C)nc(N3CCN(c4cccc(C(F)(F)F)c4)CC3)c12 | 5.17µM* | 9.2µM* | · | 0.0% | 28.2%
CC(C)c1cccc(C(C)C)c1NC(=O)CCl | 16.4µM* | ? | · | -5.1% | 7.9%
Cc1oc(-c2ccc(Cl)cc2)nc1CN1CCCC(C(=O)NC2CC2)C1 (centres undefined) | 10.3µM* | 16.4µM* | -7.2% | 1.8% | -1.2%
Cc1cccc(Nc2nnc(-c3ccc(N4CCOCC4)c([N+](=O)[O-])c3)c3ccccc23)c1 | 18.4µM* | ? | -3.9% | -5.5% | 27.6%
COc1ccc(N2CCN(C(=O)c3cnc(N4CCOCC4)c4ccccc34)CC2)cc1 | 23.1µM* | ? | · | 6.6% | 19.6%
Cc1sc2ncnc(NCC(c3ccco3)N(C)C)c2c1C (centres undefined) | ? | -20.9% | -0.4% | 3.9% | 0.0%
c1cc(SC2CCCCC2)cc(-c2nc3cnccn3c2NC2CCCCC2)c1 | ? | ? | -0.7% | -8.8% | ·
O=C(NCCCn1ccnc1)C(=O)NCC1OCCN1S(=O)(=O)c1ccc(F)cc1 (centres undefined) | 0.5% | 1.5% | 7.9% | 3.9% | -5.2%
COC(=O)C1CCN(C(=O)CSc2nc3nc(C)cc(C)n3n2)CC1 | -4.1% | -0.4% | 7.3% | 10.9% | ·
Brc1ccc2c(c1)OCCOCCOCCOCCOCCO2 | ? | -22.0% | 0.4% | 2.6% | 1.4%
Nn1c(SCC(=O)N2CCOCC2)nnc1-c1ccco1 | 13.4% | 4.9% | 2.6% | 5.2% | 5.1%
O=C(Nc1nc2ccccc2s1)c1ccc(N2CCCCC2)c([N+](=O)[O-])c1 | 14.6µM* | 23.1µM* | 1.2% | 9.4% | 3.6%
CSc1nc(N)n2nc(-c3ccccc3)cc2n1 | ? | -1.7% | -10.8% | -2.9% | -43.7%
Cn1c(=O)c2c(nc(CN3CCC(Cc4ccccc4)CC3)n2CCN2CCOCC2)n(C)c1=O | -28.5% | ? | -0.5% | 1.1% | -2.0%
Cc1cc(=O)oc2cc(OCC(=O)N3CCN(C(=O)C4COc5ccccc5O4)CC3)ccc12 (centres undefined) | ? | ? | -7.0% | 2.5% | 13.3%
CC(=O)c1c(O)c(C)c(O)c2c1OC1=Cc3c(c(C)nn3C)C(=O)C12C (centres undefined) | 29.1µM* | 16.4µM* | · | · | ·
CC(=C/C(=O)O)/C=C/c1ccco1 | 7.31µM* | 6.51µM* | -17.5% | -7.9% | 8.5%
CC(=O)Nc1cccc(-c2cnc(N)c(C(=O)c3cccnc3)n2)c1 | 10.3µM* | 8.2µM* | ? | -12.2% | ·
Cc1nc2cc(C(F)(F)F)ccc2n1CCNc1nc(-c2ccc([N+](=O)[O-])c(Cl)c2)cs1 | 20.6µM* | ? | -0.8% | · | 15.4%
O=C(Nc1ccccc1)C(=O)Nc1ccc2c(c1)N(C(=O)C1CC1)CCC2 | 23.1µM* | 20.6µM* | -22.3% | 3.6%[0.505 µM] | ·
O=C(CN1CCN(c2ccc(F)cc2)CC1)NCc1cccs1 | -9.9% | -6.6% | -0.8% | · | -0.5%
COc1cc(C=NNc2ccccc2)ccc1OC(=O)c1ccccc1 | 18.4µM* | ? | · | · | ·
COc1ccc(/C=C/C(=O)c2ccc(C)c([N+](=O)[O-])c2)cc1O | 13µM* | ? | -12.5% | -2.6% | -13.1%
COc1ccccc1C(O)Cc1nc2ccccc2n1C (centres undefined) | -11.8% | -5.5% | 2.3% | 0.0% | -56.0%
COCCN=C1Sc2nc3ccc(C)cc3cc2CN1Cc1cccs1 | 20.6µM* | ? | -5.4% | -4.8% | -19.7%
SMILES | TDP1 cell noCPT | DT40 TDP1 CPT | uPA generation | TDP1 inh | miR-21 reporter
Cc1ccc(NC(=O)c2ccc(C(C)(C)C)cc2)cc1-n1cnnn1 | 29.1µM* | ? | -6.0% | -2.8% | -0.5%
Cc1cc(C)c(C#N)c(SCc2ccc(C(=O)O)cc2)n1 | -3.0% | -1.8% | 3.3% | · | -1.3%
COc1cccc2cc(-c3nc(-c4cccs4)cs3)c(=O)oc12 | ? | ? | 2.2% | -6.0% | -46.3%
CCCCCc1ccc(OCCCC[n+]2ccccc2)c(CCCCC)c1 | 2.59µM* | 2.59µM* | -12.4% | 5.8% | ?
O=C(c1cn(Cc2ccccc2)nc1-c1ccccc1)N1CCN(c2ccccn2)CC1 | 5.8µM* | 5.8µM* | 4.47µM* | 1.0%[56.1 µM] | ·
CCc1cc(=O)oc2c3c(cc(OCC(=O)NCc4ccncc4)c12)OC(C)(C)CC3 | 20.6µM* | 16.4µM* | -3.5% | · | -9.0%
CC(C)CCNC(=O)Cn1c(-c2cccs2)cc2cc(F)ccc21 | -22.3% | -25.1% | · | 3.7% | -9.7%
Cc1ccc(C2=NS(=O)(=O)N(C)C(C(=O)Nc3cc(C)n(CC(=O)N4CCC(C)CC4)n3)=C2)cc1 | 20.6µM* | ? | -9.0% | 6.9% | 15.9%
Cc1nc(-c2ccc(S(=O)(=O)Nc3ccc(Br)cc3Cl)s2)cs1 | -2.2% | -4.4% | -2.6% | 2.6% | -5.5%
Cc1ccccc1NC(=O)c1cccc2c(=O)c3c([nH]c12)CCCC3 | ? | ? | · | 5.7% | -36.6%
Cc1ccc2nc(NC(=O)c3ccccn3)sc2c1 | 6.51µM* | 4.61µM* | -27.2% | 8.1% | ?
CC(C)(C)C(=O)Nc1cc(C(F)(F)F)ccc1-n1ccnc1 | 1.8% | -11.3% | -5.4% | 0.0% | -0.2%
CS(=O)(=O)N1Cc2ccccc2CC1C(=O)OCC(=O)Nc1ccc2ccccc2c1 (centres undefined) | -9.3% | -1.6% | · | -5.1% | -5.3%
COc1cccc2c(SCC(=O)N/N=C/c3ccc(O)c(O)c3)cc(C)nc12 | ? | -27.3% | -9.9% | ? | 0.4%
CCCN(C)C1CN(Cc2cn(CCCOC)nn2)S(=O)(=O)C1 (centres undefined) | -10.9% | 7.5% | · | · | ·
